Measurements published in PubChem BioAssay AID651595 (National Center for Advancing Translational Sciences (NCATS), 2012).
Fewer than 10 of roughly 1,100 compounds were called active. About 6% were inconclusive and are not listed. Calls follow the shape of the dose curve; as a rule, active = well fitted cell-killing curve with a large enough effect; inconclusive = small, poorly fitted or top-dose-only effect; inactive = flat fitted curve, though single readings scatter. Not all results are given here.

experiment: qHTS of Nrf2 Activators: Hit Validation in Cytotox Assay; settings: Cell viability counter-screen for Nrf2 activator hits; series mostly up to 46.1 µM; activity change, negative = cytotoxicity: at the top concentration;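 also: compound exposure lasted 24 hours before the ATP readout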; as to activity change, negative = cytotoxicity: 0% is about no effect
Text: Many diseases have some form of oxidative stress injury and ties to inflammation, causing a host of problems for the patient. The antioxidant response element (ARE) plays an important role in alleviating the harmful effects of oxidative stress. The antioxidant response element (ARE) is a transcriptional regulatory element involved in the activation of genes coding for a number of antioxidant proteins and detoxifying enzymes. These enzymes work in concert to protect tissues from oxidative insults and chemical toxicities in human hepatocytes and immune cells. The protective effects of ARE activation are primarily triggered through Nrf2 (NF-E2-related factor) binding to and activating AREs. It is known that Nrf2 controls the production of over 250 antioxidant and detoxification proteins (Hu et al., 2006), thereby protecting tissues by increasing cellular antioxidant content and suppressing inflammatory signaling pathways. The transcription factor Nrf2 is a central link between oxidative chemicals, such as phenolic antioxidants and electrophilic compounds, and the activation of ARE. Nrf2 levels are constitutively low as a consequence of its interaction with Keap1, which targets its degradation (Zipper and Mulcahy, 2002). Electrophiles react with key cysteine residues in Keap1, releasing Nrf2 and allowing its translocation to the nucleus. Once within the nucleus, Nrf2 complexes with coactivators such as p300, and binds to the AREs to induce gene transcription of cytoprotective enzymes, resulting in the prevention of toxicity. Activation of Nrf2 protects tissues by increasing cellular antioxidant content and suppressing inflammatory signaling pathways. Identifying novel and potent Nrf2 activators by using the AREc32 cell line to detect ARE activation by small molecules will lead to the identification and development of probes to study protective pathways in multiple tissues. These specific probes are essential to study the ARE pathway, and eventually to determine whether this pathway does activate genes that could protect against a host of diseases, including cardiovascular diseases, obesity, diabetes, Alzheimer's, and Parkinson's disease.
This project's aim is to identify novel and potent Nrf2 activators by using the AREc32 cell line to detect ARE activation by small molecules, which will lead to the identification and development of probes to study the ARE pathway. Cytotoxic compounds are flagged as active, and inactivity is desired in this assay.
NIH Chemical Genomics Center [NCGC]
NIH Molecular Libraries Probe Centers Network [MLPCN]
Assay Submitter (PI): Curtis Klaassen, University of Kansas Medical Center
Cell viability after compound treatment was measured using a luciferase-coupled ATP quantitation assay (CellTiter-Glo, Promega) in AREc32_fluc cells. The change of intracellular ATP content indicates the number of metabolically competent cells after compound treatment. AREc32_fluc cells were harvested from T225 flask and resuspended in phenol red free OPTI-MEM medium with 5% FBS. Then 5 microL of 200,000 cells/ml resuspended cells was dispensed into each well of white, solid bottom, 1536-well tissue culture-treated plates using a Multidrop Combi dispenser. After overnight culture at 37 degrees C with 5% CO2, a total of 23 nL of compounds at 7 selected concentrations from the cherry pick or positive control (40 uM stock of CDDO-IM and 2 mM of tBHQ) in DMSO was transferred to each well of the assay plate using a pintool (Kalypsys, San Diego, CA), and the plates were further incubated at 37 degrees C with 5% CO2 for 24 hours. After that, 4 microL of CellTilter-GloTM luminescent substrate mix (Promega) was added to each well. The plate was incubated at room temperature for 30 minutes. The plates were measured on a ViewLux plate reader (PerkinElmer) with clear filter.
Potency is read from the fitted curve at half-maximal effect.

| Structure (SMILES) | activity change, negative = cytotoxicity | Potency |
| --- | --- | --- |
| Cc1ccc(NC(=O)COCc2cc(-c3cccs3)on2)cc1Cl | 5.1% (inactive) | – |
| Cn1cnnc1Sc1ccc(/C=C/C(=O)c2ccc(O)cc2)cc1[N+](=O)[O-] | -12.4% (inactive) | – |
| S=C(NNc1ccc2ccccc2c1)NC1CCCCC1 | -1.82% (inactive) | – |
| Clc1ccc(Br)cc1-c1nc(-c2ccncc2)no1 | 2.28% (inactive) | – |
| O=C(c1ccccc1)[C@@H]1[C@@H]2C(=O)N(c3ccc(F)cc3)C(=O)[C@@H]2C2CCCN21 (stereo partly drawn) | 4.57% (inactive) | – |
| Cc1ccc([N+](=O)[O-])cc1NC(=O)c1ccc(C(C)(C)C)cc1 | -1.77% (inactive) | – |
| CCOc1ccccc1NC(=S)NC(=O)c1ccco1 | -1.64% (inactive) | – |
| N#Cc1c(-c2ccco2)cc(-c2ccc(F)cc2)nc1N | 8.67% (inactive) | – |
| O=C(NC(=S)Nc1cc([N+](=O)[O-])ccc1Cl)c1ccccc1 | 2.33% (inactive) | – |
| O=C(CSc1nc2c(sc3ccccc32)c(=O)n1-c1ccccc1)NCc1ccco1 | 2.64% (inactive) | – |
| S=c1[nH]nc(-c2ccco2)n1/N=C/c1cccc(Cl)c1Cl | 3.26% (inactive) | – |
| O=c1cc(-c2ccccc2Cl)oc2c(Br)ccc(O)c12 | -1.03% (inactive) | – |
| N#C/C(=C\c1ccccc1)c1ccccn1 | -2.49% (inactive) | – |
| COc1cccc(-c2nc3n(n2)CCc2ccccc2-3)c1 | -3.83% (inactive) | – |
| O=c1c2ccccc2oc2cc(Br)ccc12 | -0.78% (inactive) | – |
| COc1ccc2[nH]c3c(NCc4ccco4)ncnc3c2c1 | -2.65% (inactive) | – |
| Cc1ccc(Cn2c(/C=C/c3ccco3)nc3ccccc32)cc1 | -21.8% (inactive) | – |
| O=C1C(=Cc2ccccc2[N+](=O)[O-])Cc2ccccc21 | -13.3% (inactive) | – |
| Brc1ccccc1/C=N/Nc1ccccn1 | 2.41% (inactive) | – |
| Cc1ccc(-c2nc(NCc3ccco3)c3ccccc3n2)cc1 | -1.85% (inactive) | – |
| Cc1csc(NC(=O)/C=C/c2ccco2)n1 | 6.19% (inactive) | – |
| O=C(CSc1ccccn1)N/N=C/c1ccccc1[N+](=O)[O-] | 2.77% (inactive) | – |

| Structure (SMILES) | activity change, negative = cytotoxicity | Potency |
| --- | --- | --- |
| O=C(N=Nc1c(O)[nH]c2ccc(Br)cc12)c1ccco1 | -0.259% (inactive) | – |
| COC(=O)c1c(NC(=O)c2ccco2)sc(C)c1C | 8.04% (inactive) | – |
| COC(=O)C1=C(C)NC(=O)/C1=C\c1ccco1 | -7.1% (inactive) | – |
| O=C(N/N=C/c1ccc(-c2cccc([N+](=O)[O-])c2)o1)c1cccs1 | -2.3% (inactive) | – |
| Cc1ccc(S(=O)(=O)/N=C(/NNC(=O)c2cccc(Cl)c2)c2ccccc2)cc1 | -0.738% (inactive) | – |
| COc1ccc(O)c(-c2cc(-c3ccccc3Cl)[nH]n2)c1 | -8.44% (inactive) | – |
| O=C(Nc1cc(-c2nc3ncccc3o2)ccc1Cl)c1ccco1 | 11% (inactive) | – |
| COc1ccccc1C=Cc1ccnc2ccccc12 | 1.67% (inactive) | – |
| N#C/C(=C\c1ccc([N+](=O)[O-])o1)c1nc2ccccc2[nH]1 | – | 20.6 µM (active) |
| Cc1sc2c(c1C)C(=O)NC(c1ccccc1F)N2 (stereo not drawn) | 5.03% (inactive) | – |
| Cc1nn(-c2ccc3ccccc3c2)c(=O)c2ccccc12 | 4.52% (inactive) | – |
| Clc1ccccc1NN=Cc1ccccn1 | 1.21% (inactive) | – |
| Clc1cccc(Cc2c(-c3ccco3)nc3c4ccccc4ccn23)c1 | -6.06% (inactive) | – |
| COc1ccc(/C(N)=N/OC(=O)c2cccc([N+](=O)[O-])c2)cc1 | -1.04% (inactive) | – |
| CCOC(=O)c1ccccc1N/C=C/C(=O)c1cccs1 | -4.29% (inactive) | – |
| c1ccc(-c2nc3c4ccccc4ccn3c2Cc2ccsc2)cc1 | -15.8% (inactive) | – |
| CC1CCCCC1NC(=O)COC(=O)c1c2c(nc3ccccc13)/C(=C/c1ccco1)CC2 (stereo not drawn) | -2.82% (inactive) | – |
| CC(=O)Nc1cc(-c2ccsc2)cn2c(-c3ccc(F)cc3)cnc12 | -5.25% (inactive) | – |
| O=C(c1nn2c(C(F)(F)F)cc(-c3ccco3)nc2c1Br)N1CCCc2ccccc21 | -15% (inactive) | – |
| Nc1c(Cl)cc(N=Nc2ccccc2)cc1Cl | -1.01% (inactive) | – |
| CN(C)CCN(C(=O)/C=C/c1cccs1)c1nc2ccc(F)cc2s1 | -13.7% (inactive) | – |
| O=C(NC(=S)Nc1nc(-c2ccccc2)cs1)c1cccs1 | 0.308% (inactive) | – |

| Structure (SMILES) | activity change, negative = cytotoxicity | Potency |
| --- | --- | --- |
| O=C(Nc1ccc(F)cc1)c1nsc(Cl)c1Cl | 1.43% (inactive) | – |
| CC(/C=N/NC(=O)Cc1cccn1C)=C\c1ccco1 | 7.92% (inactive) | – |
| CC(C)Nc1ccc(-c2nc(-c3ccco3)no2)cc1[N+](=O)[O-] | 10.1% (inactive) | – |
| O=c1oc2ccccc2cc1-c1nc(-c2cccs2)cs1 | 2.24% (inactive) | – |
| O=C(/C=C/c1ccco1)Nc1cccc(S(=O)(=O)N2CCOCC2)c1 | 6.93% (inactive) | – |
| CS(=O)(=O)c1ccc2nc(NC(=O)CCS(=O)(=O)c3ccccc3)sc2c1 | 11.9% (inactive) | – |
| COc1ccc(OC)c(C=C2CCc3ccccc3C2=O)c1 | 1.45% (inactive) | – |
| CCOC(=O)COn1c(=O)c(-c2ccco2)[n+]([O-])c2ccccc21 | 5.99% (inactive) | – |
| COC(=O)c1c(NC(=O)/C=C/C(=O)O)sc(C)c1-c1ccc(C(C)C)cc1 | -2.1% (inactive) | – |
| CC1(C)CC[C@]2(C(=O)n3ccnc3)CC[C@]3(C)[C@H](C(=O)C=C4[C@@]5(C)C=C(C#N)C(=O)C(C)(C)[C@@H]5CC[C@]43C)[C@@H]2C1 | – | 8.2 µM (active) |
| Fc1ccc2nc(Nc3nc4c(F)cc(F)cc4s3)sc2c1 | -20.6% (inactive) | – |
| CCOC(=O)N1CCc2c(sc3c2C(=O)NC(c2ccccc2)N3)C1 (stereo not drawn) | -11.2% (inactive) | – |
| O=Cc1c(NCc2ccco2)nc2ccccn2c1=O | 7.6% (inactive) | – |
| COc1ccccc1NC(=O)C(=O)Nc1ccccn1 | -2.4% (inactive) | – |
| OCC1OC(n2cnc3c(NCc4ccccc4O)ncnc32)C(O)C1O (stereo not drawn) | – | 5.17 µM (active) |
| Cc1ccc(S(=O)(=O)c2nc(S(C)(=O)=O)sc2N2CCC(C)CC2)cc1 | -3.41% (inactive) | – |
| CNc1ccccc(C(=O)/C=C/c2ccccc2OC)c1=O | 0.226% (inactive) | – |
| O=C(Oc1cccc(-c2cnc3ccccc3n2)c1)c1ccco1 | -1.91% (inactive) | – |
| Fc1cc(F)c2nc(Nc3nc4cc5c(cc4s3)OCO5)sc2c1 | -28.7% (inactive) | – |
| O=C(/C=C/c1ccc2c(c1)OCO2)c1ccc(O)cc1O | -2.12% (inactive) | – |
| O=C(/C(C=Nc1ccc(F)cc1)=C(/O)c1ccco1)C(F)(F)F | 0.0691% (inactive) | – |
| Brc1cc(Br)c2nc(-c3cccs3)ccc2c1 | 5.71% (inactive) | – |

| Structure (SMILES) | activity change, negative = cytotoxicity | Potency |
| --- | --- | --- |
| O=C(Cn1cnc2scc(-c3cccc([N+](=O)[O-])c3)c2c1=O)NCc1ccco1 | -1.79% (inactive) | – |
| O=[N+]([O-])c1ccc(/C=[N+](\[O-])[C@@H]2CCCC[C@@H]2/[N+]([O-])=C/c2ccc([N+](=O)[O-])o2)o1 | – | 18.4 µM (active) |
| N#Cc1cnc2cc(-c3ccccc3)nn2c1N | 9.63% (inactive) | – |
| O=C(CSc1ccc(-c2ccco2)nn1)N1CCCC1 | 3.86% (inactive) | – |
| Cc1ccccc1OCC(=O)Nc1ccccc1CO | 11.9% (inactive) | – |
| c1ccc(-c2cc3c(-n4cccc4)ncnc3o2)cc1 | 0.0297% (inactive) | – |
| S=c1[nH]nc(-c2ccncc2)n1/N=C/C=C/c1ccco1 | 6.05% (inactive) | – |
| Clc1nc(-c2ccccc2)cc(-c2ccccc2)n1 | 2.29% (inactive) | – |
| NC(=O)c1oc2ccccc2c1NC(=O)c1ccco1 | -0.897% (inactive) | – |
| CCOC(=O)c1sc(NC(=O)c2ccccc2F)c(C(N)=O)c1C | 7.14% (inactive) | – |
| COC(=O)c1ccc2nc(-c3cccc(Br)c3)c(Cc3ccccc3OC)n2c1 | -1.22% (inactive) | – |
| CCOC(=O)c1c(-c2ccco2)csc1NC(=O)CSc1nnc(N)s1 | -11.5% (inactive) | – |
| COc1ccc([N+](=O)[O-])cc1C1NN=C(c2ccccc2O)S1 (stereo not drawn) | -3.67% (inactive) | – |
| Cc1cc(NC(=O)c2ccccc2)nc2c1c(=O)oc1ccccc12 | 1.23% (inactive) | – |
| N/C(=N\OC(=O)c1ccco1)c1cccc(Br)c1 | 3.8% (inactive) | – |
| COc1ccccc1Nc1nc2ccccc2n2cnnc12 | 7.57% (inactive) | – |
| O=c1[nH]c(/C(Cl)=C/c2cc(Cl)ccc2O)nc2cc(Cl)ccc12 | -1.06% (inactive) | – |
| COc1c(C(=O)Nc2nnc(C3CC3)s2)csc1Cl | 6.48% (inactive) | – |
| N#C/C(=C1/C(=O)Nc2ccc(Br)cc21)c1ccccn1 | 1.23% (inactive) | – |
| O=C(Nc1nc2ccc(F)cc2s1)c1ccc([N+](=O)[O-])o1 | -20.4% (inactive) | – |
| O=c1[nH]c(SCc2cccc([N+](=O)[O-])c2)nc2[nH]ncc12 | 0.58% (inactive) | – |
| O=C(Nc1ccccn1)c1ccc(Cl)c([N+](=O)[O-])c1 | 0.552% (inactive) | – |
